Reference: ChEMBL document CHEMBL3988442, “University of Dundee, Small-Polar-MMV Screening Library” (2021)
Among all 69,000 compounds or so, about 420 (0.61%) showed an effect of 50% or more. The list comes from a sample in which strong results are over-represented; it also holds similar structures and randomly drawn compounds.

Molecular target: T1, Histidine--tRNA ligase (Leishmania infantum) (UniProt A4I591)
T1 sequence (whole entry): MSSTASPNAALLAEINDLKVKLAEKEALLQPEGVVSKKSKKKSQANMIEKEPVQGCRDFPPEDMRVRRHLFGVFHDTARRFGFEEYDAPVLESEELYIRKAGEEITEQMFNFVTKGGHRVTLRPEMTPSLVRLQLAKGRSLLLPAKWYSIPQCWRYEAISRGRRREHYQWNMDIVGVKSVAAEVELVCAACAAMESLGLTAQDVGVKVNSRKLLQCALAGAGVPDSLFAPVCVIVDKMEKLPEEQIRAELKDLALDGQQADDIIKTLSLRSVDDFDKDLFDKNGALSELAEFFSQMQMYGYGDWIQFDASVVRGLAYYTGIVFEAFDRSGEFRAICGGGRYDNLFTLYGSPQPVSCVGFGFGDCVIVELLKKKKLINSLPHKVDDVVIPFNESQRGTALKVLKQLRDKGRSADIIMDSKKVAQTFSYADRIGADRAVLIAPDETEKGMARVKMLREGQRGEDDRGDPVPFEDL
Test: Leishmania infantum Histidine tRNA synthetase (LdHisRS)
Assay type: functional
Parameters: scale not given: in the data most compounds retested in dose-response had high values
Conditions: 30 µM

Compound | Percent Effect
O=C(O)C1c2nc[nH]c2CCN1CC(c1ccccc1)c1ccccc1 (centres undefined) | 107%
COC(=O)N1CCCN(C(=O)c2cccc3cccnc23)CC1 | 8.26%
Cc1cc(=O)n(C)cc1NC(=O)NCc1cccc(F)c1 | 107%
O=C(O)CNc1cc(-c2nccnc2N2CCCC2)c2cc[nH]c2n1 | 20.2%
CCOc1ccc2nc(CN3CCC(CN)C3)ccc2c1 (centres undefined) | 52.2%
COc1ccccc1N1CCC(CNCc2cccc(O)c2)C1 (centres undefined) | 21.4%
Nc1nc2c(s1)C(c1c(F)cccc1Cl)CC(=O)N2 (centres undefined) | 90%
O=C1CC[C@H](C(=O)Nc2cnn(-c3ccccc3Br)c2)N1 | 7.32%
CN1C[C@@H]2CC[C@H](CC1=O)N2C(=O)c1cc2ccccc2[nH]c1=O | 19.5%
CN1[C@@H](C(=O)NCC2CC2)C[C@@H]2CN(Cc3ccco3)C[C@@H]21 | 17.1%
Cc1ccc(C(=O)N(C2CC2)C2CC(=O)NC2=O)cc1F (centres undefined) | 8.47%
CC(C)N1c2sc(-c3ccsc3)nc2CC1C(=O)NC1CC1 (centres undefined) | 30%
CS(=O)(=O)NC1CCN(C(=O)NCC2CCCO2)CC1 (centres undefined) | 11%
O=C(NC1CC(F)(F)C1)[C@]12COC[C@H]1CN(Cc1ccccc1)C2 | 24%
CCc1ccc(-c2cc(C(F)(F)F)nc(N3CCC(N)CC3)n2)cc1 | 71%
COc1ccc(CNC(=O)Nc2ccc(S(=O)(=O)C(F)F)cc2)cc1 | 18.3%
Cc1ccc(C(=O)N2C[C@H]3CCC[C@@]3(COc3ccccn3)C2)nc1 | 16.4%
CN(C)c1nc(CNC(=O)Nc2cccc([S+](C)[O-])c2)cs1 (centres undefined) | 27.1%
Cc1cccc(NC(=O)c2[nH]nc(C(C)C)c2Br)n1 | 12.5%
Cc1ncc(CN(C)C2CCCN(c3cccnn3)C2)s1 (centres undefined) | 6.74%
Cc1ccc(N2CC[C@H]3C[C@H](C(=O)NCc4ccco4)O[C@H]3C2)nn1 | 18.1%
Cc1nc(CN2C(=O)CC[C@@H]3[C@H]2CCN3C(=O)C2CCCO2)cs1 (some centres undefined) | 15.4%
CC(=O)N1CC[C@H]2CC(=O)N(CCc3c[nH]cn3)CC[C@H]2C1 | 9.46%
CN1CCCC(Cc2ccnc3ccncc23)CC1 (centres undefined) | 0%
COc1ccc(CN2C[C@@H]3COC[C@]3(CN(C)C)C2)cc1 | 17.6%
COc1ccccc1C(C)(C)NCc1ccc(C)o1 | 2.86%

Compound | Percent Effect
Cc1nc([C@@H]2C[C@@H]3CCN(C(=O)c4ccsc4)C[C@H]3O2)no1 | 0%
CN(C)CCN1C[C@@H]2CN(c3ccccc3)C[C@@H]2C1=O | 6.36%
CC(C)n1nc2c(cc1=O)CN(c1nc3ccccc3s1)CC2 | 18.2%
O=S(=O)(c1cccs1)N1CCN2C[C@H](OCC3CC3)C[C@H]2C1 | 10.5%
CC(=O)N1CC[C@H]2OCC[C@@H](C(=O)Nc3cccnc3C)[C@@H]2C1 | 17.3%
CC(C)(C)c1nc2cc(NC(=O)Cn3ccc(=O)[nH]c3=O)ccc2o1 | 14%
NC(=O)NCC(=O)N1C[C@H]2CC[C@@H]1CN(Cc1cscn1)C2 | 0%
CCS(=O)(=O)N1CCO[C@H]2[C@H](OCC3CCCC3)CC[C@@H]21 | 20.8%
COCC(C)NC(=O)c1cncc(Br)c1 (centres undefined) | 19.2%
Clc1ccc(C2(CNC3=NCCN3)CCCC2)cc1 | 35.7%
CN1C(=O)CO[C@H](c2ccc(NC(=O)Nc3ccccc3)cc2)[C@H]1CO | 14.9%
CN1CCN(Cc2nc3c(s2)CCCC3)[C@H]2CS(=O)(=O)C[C@H]21 | 18.3%
COc1cccc(C(=O)N2CCCCC2c2nccs2)c1OC (centres undefined) | 4.39%
Cc1noc(C)c1CN1C[C@@H]2CC[C@H](C1)N(Cc1cc(F)cc(F)c1)C2 | 24.7%
O[C@@]1(CN2CCN(Cc3ccncc3)CC2)CCCN2CCCC[C@@H]21 | 20%
CN1C(=O)[C@H]2CC[C@@H]1CN(c1ncnc3ccsc13)C2 | 19.8%
N#Cc1ccc(C(=O)N2CC[C@H]3[C@H]2CCN3CC2CCOCC2)cc1 | -5.77%
COCCNC(=O)[C@H]1CN(c2nnc(C)s2)C[C@H]2OCC[C@@H]12 | 5.11%
CCCn1nc2c(cc1=O)CN(Cc1nc(CCOC)no1)CC2 | 48.1%
Cn1ccnc1CN1C(=O)CO[C@H]2CN(CCCc3ccccc3)C[C@H]21 | 17.6%
O=C(c1ccco1)N1CCO[C@@H]2CN(CC3CC3)CC[C@@H]2C1 | 26%
CC1CCN(c2ncc3c(n2)CN(c2ccc(F)cc2)C3=O)CC1 | 12.4%
O=C(NC[C@]12COC[C@H]1CN(Cc1nccs1)C2)c1ccccc1 | 17.5%
COCCN1C(=O)[C@H]2CC[C@@H]1CN(Cc1nnc(C3CC3)o1)C2 | -2.04%
CNC(=O)[C@@]12CCO[C@@H]1CCN(S(=O)(=O)c1ccccc1C)C2 | 5%
Cn1ccc(C(=O)N2C[C@H]3CCC[C@@]3(COCc3cccnc3)C2)n1 | 7.96%

Compound | Percent Effect
Cc1cc2nc(SCC(=O)N3CCCC3)n(C)c(=O)c2[nH]1 | 5.26%
c1ccc(-n2cc(CNCC3CCCN3c3cccnn3)cn2)cc1 (centres undefined) | 21.9%
COc1ccc(CC(=O)N2CC[C@@H]3[C@H](CC2)N(C)CCS3(=O)=O)cc1 | 17.1%
N#CCCSc1sc2c(O)cc(O)nc2c1C#N | 74.2%
COCc1nc2cc(NCc3sc(C)nc3C)ccc2o1 | 79.5%
O=C(NC1CCCC1)N1C[C@H]2CN(c3ccncc3)C[C@@]2(C(=O)O)C1 | -1.96%
Cn1cnc2c1CCN(Cc1csc(-c3ccccc3)n1)C2 | 15.7%
COc1ncccc1CN1C[C@@H]2COC[C@]2(COc2cccnc2)C1 | 20.5%
O=C1CCCC2=C1C(c1cccc(F)c1F)Nc1nonc1N2 (centres undefined) | 6.25%
Cn1cccc1C(=O)N1CC[C@H]2[C@H]1CCN2CC1CCOCC1 | 24.6%
CC(CNC(=O)c1cnccn1)Oc1ccc(F)cc1 (centres undefined) | 5.31%
Cc1cc(C(=O)NCC(F)(F)F)c2c(C3CCCN3)noc2n1 (centres undefined) | 71.7%
O=C(CCO)N1CCC2(CCc3ccc(-c4ccoc4)cc32)CC1 | 22.4%
Cc1c(-c2c(-c3ccccc3)ncn2[C@H](CO)C(=O)O)cnn1C | 7.85%
COc1ccc(CNC(=O)Nc2ccc(CN3CCOC3=O)cc2)cc1 | 15.2%
Cc1ccc(C(=O)N2C[C@@H]3COC[C@]3(COc3cccnc3)C2)cn1 | 7.52%
CC(C)c1nnc(NC(=O)N2CCN(C)CC2c2ccccc2)s1 (centres undefined) | 4.17%
Cc1nnc(NCC(c2ccco2)N(C)C)c(C#N)c1C (centres undefined) | 54.8%
Cn1cc(NC(=O)N2CCC2c2ccccc2)ccc1=O (centres undefined) | 108%
CN(Cc1ccco1)C[C@H]1OC[C@@H]2CCN(Cc3cccnc3)C[C@@H]21 | 13.2%
Cc1ccccc1CC(C)(C)NC(=O)COc1cccc(C(N)=O)c1 | 22.1%
O=C([C@H]1C[C@@H]2[C@@H](C1)OCCN2CC1CC1)N1CCCC1 | 19.3%
CC(O)CNC(=O)NCc1ccc(N2CCNC(=O)C2)cc1 (centres undefined) | 49.3%
CC(C)Nc1nc(N2CCCC2)nc2c1CN(C)CC2 | 5.56%
Cn1nc2c(cc1=O)CN(Cc1nc(C3CC3)no1)CC2 | 102%
NC(=O)c1cc(-n2cc(-c3cccc(C(=O)O)c3)cn2)cs1 | 10.5%

Compound | Percent Effect
CCCS(=O)(=O)C(C)C(=O)Nc1ccc2oc(C3CC3)nc2c1 (centres undefined) | 26.8%
CCN1CCc2cc(-c3cncn3CCNC3CCS(=O)(=O)C3)ccc21 (centres undefined) | 29.6%
O=C1NCC(C(=O)NCc2ccccc2CN2CCOCC2)N1 (centres undefined) | 7.25%
CCSc1ccc(NC(=O)N2CCCC2c2ccncc2)cn1 (centres undefined) | 1.65%
CCCN1CCC(NC(=O)Nc2ccc(OC)c(OC)c2)CC1 | 1.33%
COc1ccc(OC)c(C2CCN(CC(C)(C)N3CCOCC3)C2)c1 (centres undefined) | 12.7%
Cc1c(CS(C)(=O)=O)cccc1NC(=O)CC1CCCC1 | 11.7%
O=C(c1ccoc1)N1CC[C@H]2OCC[C@@]2(COc2ncccc2F)C1 | 24.5%
Cc1nc(CN2CCO[C@H]3[C@H](OCC(=O)N(C)C)CC[C@@H]32)cs1 | -9.73%
CS(=O)(=O)N1C[C@@H]2CC[C@H](C1)N(C(=O)Cn1ccc3ccccc31)C2 | 11.6%
CCCN(C(=O)COC)c1nc2c(s1)CCc1c-2cnn1C | 80%
CN(C)C(=O)N1C[C@@H]2CC[C@H](C1)N(Cc1nnc(-c3ccco3)o1)C2 | -9.89%
Cc1cc(-c2c(C)c(-c3cnn(C)c3)nc(N)c2C#N)oc1C | 22.4%
Cn1cccc1C(=O)N1CC[C@H]2[C@@H]1CCC(=O)N2CC1CC1 | 21.1%
CC(C)n1nc2c(cc1=O)CN(c1ncnc3sccc13)CC2 | 38.7%
CC(C)CN1C[C@@H]2OCC(=O)N(c3ccccc3)[C@@H]2C1 | 21.6%
CCCc1ccc(S(=O)(=O)Nc2ccc(=O)n(C)c2)cc1 | 29.1%
Cn1cc(NC(=O)N2CCN(Cc3cscn3)CC2)ccc1=O | 74.8%
COCCN1C[C@H]2CC[C@@H]1CN(Cc1cc(=O)c3cc(C)ccc3[nH]1)C2 | 40.6%
CCOc1ccc2[nH]c(=O)c(CN3CCCC3c3ccccn3)cc2c1 (centres undefined) | 53%
Cc1cnc(NC(=O)c2csc(NC3CCCC3)n2)s1 | 21.4%
Cc1nc(N2CCCC2)nc2c1CCN(C(=O)C1CCCCC1)CC2 | 23.1%
CCC(CC)C(=O)Nc1ccc2oc(=O)n(CCN(C)C)c2c1 | 15.2%
Cn1nc2c(cc1=O)CN(Cc1nc(N)c3ccccc3n1)CC2 | 43.5%
c1cnnc(N2CCCC(NCc3nc(-c4cccs4)no3)C2)c1 (centres undefined) | 24.7%
NC1CCN(C2CCN(c3ccc(-c4ccco4)cc3)CC2)CC1 | 54.8%
